High-throughput results deposited in PubChem by National Center for Advancing Translational Sciences (NCATS).
D3 ag = activates the human D3 dopamine receptor | max activation, % | AID 652048 | 410,000 tested, 0.58% active | D3R DiscoveRx beta-arrestin cells, luminescence, 90 min; in the data active = max activation above about 30%
Target sequence (P35462 whole entry, looked up): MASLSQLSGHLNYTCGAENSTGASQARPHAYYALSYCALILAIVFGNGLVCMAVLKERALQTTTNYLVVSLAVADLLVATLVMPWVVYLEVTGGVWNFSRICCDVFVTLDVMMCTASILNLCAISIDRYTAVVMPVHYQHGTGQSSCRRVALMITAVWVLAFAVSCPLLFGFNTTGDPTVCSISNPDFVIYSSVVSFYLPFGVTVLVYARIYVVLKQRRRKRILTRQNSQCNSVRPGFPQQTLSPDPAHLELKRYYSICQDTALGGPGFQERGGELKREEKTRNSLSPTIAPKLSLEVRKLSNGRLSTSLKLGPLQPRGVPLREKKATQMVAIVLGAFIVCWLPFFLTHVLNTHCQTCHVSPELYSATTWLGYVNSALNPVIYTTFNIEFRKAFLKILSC
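Agonist mode: compounds and dopamine controls were applied to plated cells for 90 min at 37 degrees C after an overnight attachment at 1500 cells/well. Luminescent read-out followed 30 - 60 minutes at room temperature with DiscoveRx detection reagent.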
TGFb SMAD3 inh = inhibitors of TGF-b signaling | AID 588855 | 410,000 tested, 1.2% active | Potency, µM (highest dose often 46.1 µM), actives largely listed as inhibitors | HepG2 CAGA-GFP TGF-b/SMAD3 reporter, GFP fluorescence, 18 h; TGF-beta stimulated, 500 pg/mL final; also: nearly all actives have a fitted effect of over 65% in size
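Using HEPG2 CAGA-GFP reporter cells at 1000 cells/well, we pinned test compounds, stimulated with recombinant TGF-beta (500 pg/mL final) and measured total well GFP after 18 h.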
D3 antag = D3 dopamine receptor (human) antagonism | P35462 | D3R cells, DiscoveRx beta-arrestin luminescence, antagonist mode; hits give low values | max response, negative = inhibition, % | 360,000 tested, 2.5% active | AID 652054; in the data active = max response below about -50%; inconclusive = no clear call, values can overlap the other calls
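Cells expressing the human receptor were seeded at 1500 cells/well, incubated overnight at 37 degrees C in 5% CO2, then exposed to library compounds with dopamine controls for 90 minutes at 37 degrees C before luminescent detection.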
HepG2 viability = HepG2 cytotoxicity, counter-screen for TGF-b inhibitors | HepG2 CAGA-GFP viability, ATP luminescence, 18 h | 410,000 tested, 0.76% active | Potency, µM (doses to about 46.1 µM), usual class: cytotoxic
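CellTiter-Glo luminescence gave cytotoxicity after 18 hours at 37 degrees C. The cells were HepG2 CAGA-GFP in 1% FBS DMEM, stimulated with 500 pg/mL TGF-beta after compound addition. %Activity was normalised to no-cell wells (complete cell-killing) and DMSO (no toxicity), and curves were fitted and classified.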
ATXN2 expr inh = inhibitors of ATXN2 expression; HEK-293 ATXN2-luciferase reporter, luminescence, 24 h; Potency, µM (top dose mostly 57 µM), actives largely listed as inhibitors; 360,000 tested, 0.72% active; AID 1745845; also: nearly all actives have a fitted effect of over 55% in size
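ATXN2-luciferase reporter cells (luciferase flanked by upstream and downstream ATXN2 gene portions) were treated 24 h at 37 °C with compounds at up to 57 uM. SteadyGlo luminescence gave expression; GF-AFC fluorescence gave viability.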
S2 tox = viability counter-screen for ATXN expression inhibitors; 400,000 tested, 0.49% active; S2 cells (HEK-293 line with an ATXN2-luciferase reporter) viability, CellTiter-Fluor protease fluorescence, 24 h; Potency, µM (titrated, usually from 56.7 µM), hits mostly cytotoxic; also: nearly all actives have a fitted effect of over 40% in size
A number is an active result; – = inactive; ? = inconclusive; · = not tested or not shown; ! = not active in a repeat; [ ] = remark or other dose. This is a sample that favours compounds with a hit; in the whole collection about 4.8% have one here. Unless noted, calls follow the shape of the dose curve; as a rule, active = well fitted curve in the direction sought with a large enough effect; inconclusive = small, poorly fitted or top-dose-only effect, or another doubt; inactive = no such curve, though single readings can be large; an effect the other way counts as inactive or inconclusive.

SMILES | D3 ag | TGFb SMAD3 inh | D3 antag | HepG2 viability | ATXN2 expr inh | S2 tox
CC(C)C[C@H](NC(=O)c1[nH]cnc1C(=O)N[C@@H](C)c1ccccc1)C(=O)OC(C)(C)C | – | ? | ? | – | ? | 25µM
O=C1CC(c2ccccc2)CC(O)=C1C=NCc1ccccc1Cl (stereo not given) | – | – | -92 | – | – | –
O=C(N/N=C/c1ccc([N+](=O)[O-])o1)c1ccc(O)cc1 | – | ? | – | – | 11µM! | ?
Cc1ccc(CN2CC[C@H]3C=CCc4cccc(c43)C2)cc1 | – | ? | -122.6 | – | – | ?
CCC(C(=O)O)c1ccc(N2Cc3ccccc3C2=O)cc1 (stereo not given) | · | · | · | · | – | –
CC1CCc2onc(C(=O)N3CCN(c4ccc(Cl)cc4)CC3)c2C1 (stereo not given) | – | – | · | – | · | ·
O=C(Nc1ccc(F)c(F)c1)c1cc(S(=O)(=O)NC2CCCC2)ccc1F | – | ? | · | – | · | ·
Cc1ccccc1C(=O)Oc1c(Sc2ccccc2)c(C)nn1C(C)(C)C | – | – | · | – | – | –
COc1cc(CNc2ncc(-c3ccc(Br)cc3)n2C)cc(OC)c1OC | – | ? | ? | – | ? | –
COc1ccc([C@H]2CC(=O)C=C(c3cc(C)ccc3F)C2)cc1 | – | – | – | – | – | –
O=C(CN(c1cccc(C(F)(F)F)c1)S(=O)(=O)c1ccc(Cl)c([N+](=O)[O-])c1)NCc1ccccc1 | – | – | – | – | – | –
COC(=O)c1c(-c2ccc(Cl)cc2)noc1N1CCN(c2ccc(F)cc2)CC1 | 64.4 | – | · | – | – | –
CCN(Cc1ccccc1)C(=O)CCCOc1ccccc1 | – | – | – | – | – | –
CCOC(=O)c1ccc(NC(=O)CN2c3ccccc3S(=O)(=O)c3ccccc32)cc1 | – | 11µM | · | – | ? | ?
Oc1cccc2ccc(Nc3ccccn3)nc12 | – | ? | – | 5.6µM | – | ·
CC(=O)NC(c1ccc(N(C)C)cc1)c1cc(Cl)c2cccnc2c1O (stereo not given) | – | ? | – | – | · | –
COc1ccc(N2CCN(C(=O)Cn3nc(Cc4cccnc4)c4ccccc4c3=O)CC2)cc1 | 70 | ? | · | – | · | ·
CC(=O)c1ccc2c(c1)N(C)c1ccccc1S2 | – | – | – | – | – | –
O=C(CCNC(=O)c1ccccc1Cl)Nc1cccc(C(F)(F)F)c1 | – | – | – | – | · | ?
CC(=O)c1ccc(OC2(C)CCN(Cc3cc4ccccc4[nH]3)C2)cc1 (stereo not given) | – | – | -55 | – | – | –
COc1ccc2c(c1)OC(C)CN(CCNC(=O)C1CCOC1)C2 (stereo not given) | · | · | · | · | · | –
COc1ccc(C(=O)N/N=C/c2ccc(N(C)c3ccccc3)cc2)cc1 | – | – | – | – | 26.7µM | –
CCN(CC)C(=S)SCC(=O)c1ccccc1 | – | – | – | – | – | –
O=C(NCc1ccccc1)C1=C[C@@H](c2csc3ccccc23)C[C@@H](OCCCCO)O1 | – | ? | – | – | 5.62µM | ?
Cc1ccc2c(c1C)-c1c(ccc(C)c1C)C(=O)C2=O | – | 2.51µM | ? | 3.98µM | ? | ?
SMILES | D3 ag | TGFb SMAD3 inh | D3 antag | HepG2 viability | ATXN2 expr inh | S2 tox
COc1cc(OC)c(NC(=O)C(c2ccccc2)N2Cc3ccccc3C2=O)cc1Cl (stereo not given) | – | – | · | – | · | ·
CN(C)c1ncc(C2=C(Cl)C(=O)C(N3CCCC3)=C(Cl)C2=O)s1 | – | – | ? | – | 25.1µM | ·
O=C1CN(S(=O)(=O)c2cc(Br)ccc2Br)CCN1 | – | – | – | – | – | –
CCC1CN(CCNC(=O)c2ccc3c(c2)OCCO3)Cc2cc(OC)ccc2O1 (stereo not given) | · | · | · | · | · | –
COc1ccc(N(CC(=O)N2CCN(Cc3ccc4c(c3)OCO4)CC2)S(=O)(=O)c2ccc(F)cc2)cc1 | – | – | -51 | – | – | –
COc1cc(C(=O)N(Cc2ccc(F)cc2)Cc2ccco2)cc(OC)c1OC | – | – | · | – | · | ·
OC(COc1ccccc1)CN1CCN(c2ncccn2)CC1 (stereo not given) | – | – | ? | – | – | –
COc1ccc2cc([C@H](C)C(=O)O)ccc2c1 | – | – | – | – | ? | –
Cc1ccsc1/C=N\NC(=O)c1cc(C(C)(C)C)[nH]n1 | – | ? | -67.2 | – | – | –
COc1cc2ccccc2cc1C(=O)N1CCCCC1 | – | – | – | – | – | –
COc1ccc(Cn2c(C(=O)O)c(CNCCc3cccs3)c3ccc(C)cc32)cc1 | – | – | · | – | ? | 31.6µM
CCC(=O)c1ccc2c(c1)N(CCCN(C)C)c1ccccc1S2 | – | ? | -109 | 16µM | ? | ?
O=C(CCl)Nc1cc(SCC(O)CO)cc([N+](=O)[O-])c1 (stereo not given) | – | 2.82µM | – | – | 3.98µM | 8.91µM
CN[C@H](C)CCC=C(C)C | · | ? | · | – | · | ·
COC(=O)C(NC(=O)c1ccco1)(Nc1cc(C)ccn1)C(F)(F)F (stereo not given) | – | – | – | 3.2µM | – | –
[O-][n+]1cccc(/C(Cl)=N/OC[C@@H](O)CN2CCCCC2)c1 | · | · | · | · | – | –
CCCN1C(=O)CN(C2CCCCCC2)C(=O)C1c1ccc(OCC)c(OC)c1 (stereo not given) | – | – | · | – | · | ·
CCOc1cc(/C=N\NC(=O)c2ccc(NC(=O)CC)cc2)ccc1OC(=O)c1ccccc1 | – | – | – | – | 20µM | ?
COc1ccc(C=C(C(C)=O)C(=O)c2ccccc2)cc1 | – | – | – | – | – | –
COc1ccc(C=C2CCC3C(=O)CCCC3(C)C2=O)cc1 (stereo not given) | – | – | – | – | · | –
CN(C)c1ccc(/C=C2\C=Cc3ccccc32)c(F)c1 | · | – | · | – | · | ·
Cn1c(-c2ccc(Br)cc2)cnc1NCc1cccnc1 | – | – | -62 | – | – | –
O=C(c1cccc(Cl)c1Cl)N(Cc1ccco1)Cc1cccs1 | · | ? | · | – | · | ·
COc1ccc(OCc2n(CC(=O)OC3CC(C)CCC3C(C)C)c3ccccc3[n+]2C)cc1 (stereo not given) | – | ? | ? | 14.1µM | ? | ?
COc1ccccc1Nc1nn2c(=O)c3ccc(C(=O)NCCc4ccccc4)cc3nc2s1 | – | 2.2µM | · | 3.2µM | · | ·
